From PubChem BioAssay (NCI) come the findings set out here.

Holding throughout (experiment): NCI-60 one-dose screen, 48 h (100 = growth as untreated, 0 = no growth, -100 = all killed)
Common to all, as to details: 10 µM unless noted

Test [1] relates to HCT-15 colon.
The test system of test [2] is HT29 colon.
The subject of test [3] is SNB-75 CNS.
The test system of test [4] is SNB-19 CNS.
Test [5] concerns U251 CNS.
The subject of test [6] is PC-3 prostate.
The test system of test [7] is SK-MEL-5 melanoma.
Test [8] deals with UACC-62 melanoma.
Test [9] deals with LOX IMVI melanoma.
The test system of test [10] is SK-MEL-28 melanoma.
Test [11] has as its system SK-MEL-2 melanoma.
Test [12] has as its system EKVX NSCLC.
For test [13], the system named is SN12C renal.
Test [14] relates to TK-10 renal.
In test [15] the test system is ACHN renal.
Test [16] deals with CAKI-1 renal.
The subject of test [17] is A498 renal.
Test [18] deals with CCRF-CEM leukemia.
Test [19] has as its system MOLT-4 leukemia.
For test [20], the system named is UO-31 renal.

Several values for one entry are separate records, joined by “and”; a condition that tells them apart may be missing. Equal values may be shown once. The panel holds about 83,000 compounds, 20% with a hit somewhere; the sample as a whole holds those more often.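 How to read the values: 0–100, growth inhibition (40 = 60% inhibited); 0, no net growth; -100 to 0, cell death (-40 = 40% of starting cells died; -100 = all dead).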 Unmarked numbers belong to inactive results. Activity calls are given as the source filed them. How the source made its calls: active means growth percent below 10; inactive means the rest.

With `COc1c(F)cc(-n2c(C(=O)N3CC(F)C3)cc3cccnc32)cc1F`, the growth in test [1] was 98.6%; in test [2], 104%; in [3], 82.2%; in test [4] it was 94.2%; in [5], 97.7%; in test [6], 95.3%. Further, the growth in [7] is 99%; in test [8], 101%; in test [9], 84.2%; in test [10] it was 122%; in test [11] it was 108%; in test [12], 103%. In addition, the growth is 97.6% in test [13]; 99% in test [14]; 93.2% in test [15]; 86.3% in test [16]; 107% in test [17]; 99.1% in test [18]. For the same molecule, in test [19], the growth is 97.8%.

Consider `Cc1ccc(C(=O)N(CCCN)[C@@H](c2nc3cc(Cl)ccc3c(=O)n2Cc2ccccc2)C(C)C)cc1`, for which the growth was -50% (active) in [1]; 0.611% (active) in test [2]; -18.7% (active) in test [3]; 5.11% (active) in [4]; -65% (active) in [5]; 16.4% in test [6]. In addition, the growth is -94.2% (active) in test [7]; -79.6% (active) in test [8]; -90% (active) in [9]; -31% (active) in [10]; -43% (active) in [11]; -7.16% (active) in test [12]. In addition, the growth in [13] was -15.6% (active); in test [14] it was -33.5% (active); in [15], -28.3% (active); in test [16], 4.04% (active); in test [17], -4.18% (active); in [18], 1.72% (active). Moreover, in [19], the growth is -29.3% (active).

For `Cc1ccc(NC(=O)c2ccc(CN3CCN(C)CC3)cc2)cc1Nc1nccc(-c2cccnc2)n1`, the growth in [1] is 88.5% and 48.2%; in test [2], 52.9% and 24.1%; in [3], 99.4% and 82.5%; in test [4], 112% and 95%; in test [5], 89.4% and 65.7%; in test [6] it was 89.4% and 72%. In addition, the growth in [7] is 77.7% and 63.2%; in [8], 92.3% and 87.9%; in [9], 88.4% and 77.1%; in test [10], 109% and 77.8%; in test [12], 84.3% and 90.9%; in [13], 94% and 83.7%. The growth in test [20] was 92.4% and 77.6%; in [14], 110% and 74.9%; in test [15], 101% and 82.7%; in test [16], 100% and 102%; in test [17] it was 86.3% and 82.5%; in test [18] it was 93.4% and 49.7%. In test [19], the growth was 82% and 45.1%.

`COc1ccc2c(c1)CCNC21C(=O)Nc2c(Br)cc(Br)cc21` (stereo not drawn): the growth was 104% in test [1]; 104% in test [2]; 70.6% in [3]; 91.5% in [4]; 96.7% in [5]; 97.9% in test [6]. The growth was 98.4% in test [7]; 86.6% in [8]; 102% in [9]; 101% in test [10]; 106% in test [11]; 78.7% in [12]. Besides, the growth in test [13] is 92.5%; in [14], 106%; in test [15], 93.7%; in test [16], 82.8%; in [17], 67%; in test [18], 113%. Further, in [19], the growth is 95.9%.

For the molecule `Cc1nnc(NS(=O)(=O)c2ccc(N=Nc3ccc(N)nc3N)cc2)s1`, the growth was 99.7% and 107% in test [1]; 108% and 104% in test [2]; 92% and 89.6% in [3]; 100% and 112% in test [4]; 105% and 106% in [5]; 93.8% and 98.2% in [6]. Moreover, the growth in test [7] is 117%; in [8], 97% and 111%; in test [9] it was 93.2% and 101%; in test [11] it was 104% and 116%; in [12] it was 104% and 105%; in test [13] it was 92.3% and 105%. The growth was 76.1% and 80.1% in test [20]; 112% and 111% in test [14]; 103% and 110% in test [15]; 98% and 96% in test [16]; 99.7% and 123% in [17]; 100% and 105% in [18]. Further, the growth in test [19] is 102% and 96.3%.

On to `Cc1ccc(-c2nc([P+](c3ccccc3)(c3ccccc3)c3ccccc3)c(Nc3ccccc3)o2)cc1`, for which the growth in test [1] was 1.96% (active); in [2], -2.08% (active); in [3] it was -31.6% (active); in test [4] it was 2.16% (active); in [5], -16.2% (active); in test [6], 4.11% (active). Also, the growth was -87.4% (active) in [7]; -25.8% (active) in test [8]; -8.29% (active) in test [9]; -42.3% (active) in test [10]; -58.8% (active) in test [11]; -2.84% (active) in test [12]. For the same molecule, the growth in test [13] is 2.84% (active); in test [14], 8.06% (active); in [15], -11.6% (active); in [17] it was -37.9% (active); in test [18], 0.282% (active); in test [19], -9.22% (active).
